Compound activity as filed in PubChem BioAssay.
Shown is part of a subset that was picked to be rich in hits.
Giardia FBPA inh = Giardia lamblia aldolase inhibition | purified Giardia FBPA | Potency, µM (highest dose often 59.6 µM), for the others: top-dose activity, negative = inhibition, actives largely listed as inhibitors | 290,000 compounds, 0.71% hits | A8B2U2; further: potency means the concentration at half of the fitted maximal effect; on the % scale 0 is the no-effect control and ±100 the full control effect; nearly all actives have a fitted effect of over 55% in size
Target sequence (A8B2U2 whole entry, looked up): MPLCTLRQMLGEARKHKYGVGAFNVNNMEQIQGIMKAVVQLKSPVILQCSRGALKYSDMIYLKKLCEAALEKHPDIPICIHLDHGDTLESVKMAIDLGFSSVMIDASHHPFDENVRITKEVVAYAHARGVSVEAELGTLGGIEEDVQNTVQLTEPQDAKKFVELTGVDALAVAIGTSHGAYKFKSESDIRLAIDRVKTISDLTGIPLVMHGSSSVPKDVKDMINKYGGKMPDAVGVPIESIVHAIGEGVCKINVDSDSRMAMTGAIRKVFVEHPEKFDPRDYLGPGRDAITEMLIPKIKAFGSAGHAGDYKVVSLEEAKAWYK
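Giardia FBPA (40 nM reagent) was preincubated 10 min at RT with compound (up to 57.5 uM final), then substrate plus GAPDH/TPI/NAD/arsenate coupling system with diaphorase/resazurin was added; resorufin fluorescence (525/598 nm) was read after 20 min.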
RE007 growth inh = less growth of the S. pombe RE007 Vpr strain; S. pombe RE007 Vpr strain, BacTiter-Glo ATP luminescence, 24 h; Potency, µM (doses to about 92.2 µM), for the others: top-dose activity change, negative = less growth, most hits filed as inhibitors; 360,000 compounds, 0.21% hits; active means well fitted falling curve with a large enough effect; inconclusive means small, poorly fitted or top-dose-only effect; inactive means no such curve, though single readings can be large or run the other way; further: potency means the concentration at half of the fitted maximal effect; on the % scale 0 is the no-effect control and ±100 the full control effect; nearly all actives have a fitted effect of over 50% in size
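Fission yeast strain RE007, carrying one chromosomally integrated HIV-1 vpr copy, was seeded at OD 0.01 in PMG+AL medium with 23 nL pinned compound. After 24 h at 30 °C and 99% humidity, viability was read by BacTiter-Glo luminescence.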
LmPK inhibitor = blocks Leishmania mexicana pyruvate kinase activity. 290,000 compounds, 0.37% hits. purified LmPK, Kinase-Glo ATP luminescence, 1 h. Potency, µM (titrated, usually from 57.5 µM), for the others: at the top dose activity change, negative = inhibition, hits mostly inhibitors. Q27686; further: potency means the concentration at half of the fitted maximal effect; on the % scale 0 is the no-effect control and ±100 the full control effect
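Screened at intermediate enzyme activity to detect both inhibitors and activators: LmPK at 0.1 nM, with a 0.5 nM enzyme column as activation reference. PEP 0.5 mM, ADP 0.1 mM; ATP detected by luminescence after 1 h.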
Shiga toxin inh = blocks Shiga toxin action in Vero cells. 290,000 compounds, 9.2% hits. Vero cells, Shiga toxin protein synthesis inhibition reporter. inhibition, % at 38.7 µM; in the data active means inhibition mostly above about 28%, no sharp cut-off; inactive means mostly below about 43%; further: 0% is about no effect
TbPYK inhibitor = T. brucei pyruvate kinase inhibition; TbPYK enzyme, Kinase-Glo Plus ATP luminescence, 45 min; 410,000 compounds, 0.12% hits; Q57TT1; Potency, µM (top dose mostly 76.8 µM), inactives show top-dose activity, negative = inhibition, actives largely listed as inhibitors; AID 624173; further: potency means the concentration at half of the fitted maximal effect; on the % scale 0 is the no-effect control and ±100 the full control effect; nearly all actives have a fitted effect of over 50% in size
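Activity of T. brucei pyruvate kinase was followed by Kinase-Glo Plus luminescence after the enzyme reacted 45 min at room temperature with 130 uM ADP (final) and substrate. Test compounds were added before ADP at multiple concentrations.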
CHX counter = affects cycloheximide protein synthesis inhibition readout, counter-screen. cell reporter, cycloheximide protein synthesis inhibition counterscreen. max response, %. 300,000 compounds, 12% hits. AID 2314; in the data active means max response mostly above about 13%, no sharp cut-off; inactive means mostly below about 14%; further: read at 38.3 µM for the half of the compounds with a filed dose; 0% is about no effect
An asterisk follows results filed as active; ? = inconclusive; / = no result given; [ ] = dose if it differs, or a comment. Unless noted, the call rests on the fitted dose curve; in most records, active means well fitted curve in the direction sought with a large enough effect; inconclusive means small, poorly fitted or top-dose-only effect, or another doubt; inactive means no such curve, though single readings can be large; an effect the other way counts as inactive or inconclusive.

SMILES | Giardia FBPA inh | RE007 growth inh | LmPK inhibitor | Shiga toxin inh | TbPYK inhibitor | CHX counter
Cc1ccc(S(=O)(=O)N(CC(=O)Nc2ccc3c(c2)OCO3)c2ccc(C)c(Cl)c2)cc1 | / | / | / | / | 5% | /
O=C(CSc1ccc(Cl)cc1)Nc1ccc(-c2nc3ccccc3[nH]2)cc1 | 5% | 2% | 1% | 24 | 4% | -2
CC/C(=N\NC(=O)c1ccc(Br)cc1)c1ccccc1 | 6% | 3% | 3% | 15 | 1% | 20
Cc1c(C(=O)O)oc2c(F)cccc12 | -8% | 32% | 0% | -3 | 0% | -1
CCOC(=O)Cc1ccc(NC(=O)NC(C)c2c(-n3cccc3)sc(C)c2C)cc1 (configuration not stated) | / | / | / | / | -1% | /
CC1CCCCC1NC(=S)Nc1ccc(SC(F)F)cc1 (configuration not stated) | 0% | -14% | 5% | 75* | -5% | 35*
c1ccc(-n2ncc3c(NCc4ccccn4)ncnc32)cc1 | -5% | 13% | 2% | 74* | -11% | 30*
N[C@@H](Cc1cc(CP(=O)(O)O)cc(-c2ccccc2Cl)c1)C(=O)O | ? | / | / | 24 | / | 6
O=C(Nc1nc2ccccc2[nH]1)C1CC(=O)N(c2ccc3c(c2)OCCO3)C1 (configuration not stated) | -7% | 3% | 5% | 42 | -2% | 28*
Cc1c(CC(=O)NCCC(C)C)c(=O)oc2cc3c(cc12)CCC(C)(C)O3 | 6% | 7% | 2% | -5 | -11% | 3
C#CCCCCCCCCCCCc1ccco1 | 1% | / | / | / | / | /
CCCOc1ccc(N)cc1N | 0.4µM* | -19% | -3% | 18 | -30% | -3
CC1(C)CC(NCc2cccc([N+](=O)[O-])c2)CC(C)(C)N1 | 6% | -16% | 2% | 36 | 3% | 17*
COc1ccc(-c2noc(-c3cccnc3)n2)cc1OC | 2% | -5% | -21% | 52* | -2% | 17*
O=C(CNC(=O)c1ccco1)N=Nc1c(O)[nH]c2ccc(Br)cc12 | -26% | -2% | 5% | -6 | 3% | -2
Cc1ccc2nc(NC(=O)COC(=O)c3ccco3)sc2c1 | -4% | -9%[3.69 µM] | 0% | 86* | / | 34*
CC(=O)N1[C@H](C)C=C[C@]1(Cc1ccccc1)C(=O)NCc1ccc(C)o1 | -4% | / | / | / | / | /
COc1ccc2nc(C)cc(N/N=C/c3cccc(OC)c3O)c2c1 | 9% | -14% | 1% | 14 | -2% | 10
O=C(c1cc(Cl)ccc1Cl)N1CCc2ccccc21 | 1% | -11% | -1% | -3 | -10% | -3
CCOC(=O)c1cccc(NC(=O)CCc2c(C)nn(-c3ccc(N4CCCC4)nn3)c2C)c1 | / | / | / | / | -6% | /
CCN(CC)c1ccc(N=Cc2c(O)n(Cc3ccco3)c(=O)[nH]c2=O)cc1 | 0% | 10% | 5% | -2 | -2% | 1
COc1ccccc1CCNC(=O)c1cccn1-c1nnc(N2CCCC2)s1 | / | / | / | / | 2%[15.4 µM] | /
Cc1ccccc1CN1CCN(c2nc3ccccc3s2)CC1 | 6% | -21% | -1% | 63* | -10% | 51*
CC(=O)Nc1ccc(NC(=S)NC(=O)c2ccc(C(C)(C)C)cc2)cc1 | / | / | / | / | -3% | /
Cc1cccc(-c2noc(C3CCCCC3)n2)c1 | 14% | 0% | -10% | 198* | 6% | 55*
SMILES | Giardia FBPA inh | RE007 growth inh | LmPK inhibitor | Shiga toxin inh | TbPYK inhibitor | CHX counter
COC(=O)c1cccc(NC(=O)c2cc(OC)c(OC)c(OC)c2Br)c1 | -5% | 20% | 4% | 20 | -2% | 5
COc1ccc(C(=O)O/N=C(\N)c2ccc(OC)c(OC)c2)cc1 | -9% | -4% | 2% | 160* | -16% | 27*
O=C(Nc1ccc(Cl)cc1)C(Cl)C(=O)c1ccccc1 (configuration not stated) | -2% | 11µM* | -1% | 53 | ? | 19*
COc1ccccc1/C=N/NC(=O)c1sc(C)nc1C | 0% | -16% | -4% | 15 | -3% | 2
CCN(CC)C(=O)C1=C(C)N(Cc2ccc(OC)cc2)C(=O)C(CC(=O)NC2CCCCC2)C1 (configuration not stated) | / | 17% | / | / | 1% | /
O=C(N/N=C/C=C/c1ccccc1[N+](=O)[O-])c1cccs1 | -7% | / | 2% | 23 | -2% | 30*
O=C(Nc1cccc(C(F)(F)F)c1)C1CCCN(c2ncccn2)C1 (configuration not stated) | -28% | -1% | 5% | 6 | -4% | -2
c1ccc(CSc2ncnc3sccc23)cc1 | 5% | -7% | -1% | 52* | 2% | 14
O=C(NCCN1CCCC1=O)C1CCC(=O)N(CCc2cccc(F)c2)C1 (configuration not stated) | 3% | 7% | 5% | 10 | 4% | -3
CCOC(=O)C1(Cc2ccc(OC)cc2)CCN(C(=O)CCN2CCCC2=O)CC1 | 0% | 5% | -1% | 19 | 1% | 17*
Fc1cccc(Cc2c(-c3ccco3)nc3ccc(Cl)cn23)c1 | / | -8% | / | / | ? | /
O=C(COc1ccc(C(=S)N2CCOCC2)cc1Cl)Nc1ccccc1Cl | ? | -20% | 10% | 52* | -18% | 19*
Cc1nn(-c2cccc(Cl)c2)c(Cl)c1/C=N/NC(=O)c1cccnc1 | 0% | 1% | 1% | 22 | 6% | 17*
Cc1ccc(NC(=O)Nc2ccccc2CC[N+](=O)[O-])cc1 | 3% | 4% | 2% | -2 | 0% | 16*
CCCOc1ccc(N2C(=O)CC(SCCN)C2=O)cc1 (configuration not stated) | -19% | 7.9µM* | -22% | 93* | -14% | 50*
Cc1ccc(S(=O)(=O)c2nc(-c3cccc(C)c3)oc2N2CCCCC2)cc1 | / | / | / | / | 2% | /
COc1ccc(CCNc2nc(-c3ccc(F)cc3)c(CC(=O)O)s2)cc1OC | 1% | -3% | -2% | -7 | -27% | -2
C=CCn1c(O)c(/C(C)=N/N2CCCCC2)c(=O)[nH]c1=O | 0% | 44% | 5% | 75* | 1% | 38
C/C=C/C=N/Nc1nc(-c2ccc([N+](=O)[O-])cc2)cs1 | 0% | 109% | -1% | 90* | -5% | 10
O=C(Cc1ccccc1)Nc1nc2ccccc2s1 | 0% | 19% | 4% | 49* | 3% | 26*
Cc1ccc(NC(=O)c2ccccc2NS(=O)(=O)c2ccc(Cl)s2)cc1S(=O)(=O)N1CCOCC1 | 13% | -6% | 2% | 10 | -4% | -2
COc1ccccc1/C=N\Nc1ccccc1[N+](=O)[O-] | 0% | 0% | -14% | 73* | -12% | 49*
Cc1c(NC(=O)c2cccs2)cccc1[N+](=O)[O-] | 5% | ? | 2% | -4 | -2% | 3
O=C(O)c1ccc(/C=N/Nc2ccc(C(F)(F)F)cn2)cc1 | -6% | 9% | -4% | 84* | -1% | 35*
O=C(NNC(=S)NC(=O)c1cccs1)c1ccc(O)cc1 | / | 13% | -2% | 28* | -14% | 23
